This note sets out measurements from PubChem BioAssay (EPA / NIEHS).

Active and inactive are the calls of the source. Rule for the calls: active = hit-call score of the fitted dose curve at least 0.9, where 1 is the maximum; inactive = score below 0.9.

The nature of assay [1]: ATG_GLI_CIS: Attagene CIS-FACTORIAL HepG2 Assay for human Zinc Finger Protein GLI1 (AID 2282945). The conditions noted are these: HepG2, Attagene cis-factorial reporter mRNA, GLI element; actives raise or lower the signal. A digest of the protocol:
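HepG2 cells transiently transfected with cis-promoter multiplexed reporter units report endogenous transcription factor activity. After 24 h chemical exposure, reporter mRNA was quantified by RT-PCR, 6-FAM labelling, HpaI digestion and capillary electrophoresis, with bidirectional fitting against DMSO.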

Assay [2] deals with Bile acid receptor (Homo sapiens) (UniProt Q96RI1). In words: ATG_IR1_CIS: Attagene CIS-FACTORIAL HepG2 Assay for human Nuclear Receptor Subfamily 1 Group H Member 4 (NR1H4), IR1 submotif (AID 2282946). To be noted: IR1 reporter transcription, actives raise or lower the signal. A digest of the protocol:
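Transient MRTU transfection, HepG2; 24 h dosing; RNA → RT-PCR → 6-FAM primer extension → HpaI digest → capillary electrophoresis fluorescence. Gain/loss of signal fitted relative to DMSO.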

Assay [3] in a line: ATG_GRE_CIS: Attagene CIS-FACTORIAL HepG2 Assay for human Glucocorticoid Response Elements (GRE) (AID 2282947). To be noted: HepG2 GRE cis-reporter, Attagene multiplex mRNA; actives raise or lower the signal. The gist of the method: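 Following 24 h chemical exposure of transiently transfected HepG2 cells, total RNA was reverse-transcribed and reporter cDNA amplified, fluorescently labelled and sized by capillary electrophoresis. Signal gain or loss was fitted relative to DMSO vehicle.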

A short description of assay [4]: ATG_ISRE_CIS: Attagene CIS-FACTORIAL HepG2 Assay for human Interferon Regulatory Factor 1 (IRF1) binding to an Interferon-Stimulated Response Element (ISRE) (AID 2282948). To be noted: HepG2 ISRE cis-reporter (Attagene), mRNA transcription readout; actives raise or lower the signal. A digest of the protocol: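 Transiently transfected HepG2 cells carrying cis-element reporter units, dosed 24 hours. Reporter mRNA quantified by RT-PCR, fluorescent primer extension, HpaI digestion and capillary electrophoresis. Bidirectional fitting relative to DMSO.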

Assay [5] in a line: ATG_M_32_CIS: Attagene CIS-FACTORIAL HepG2 Assay for M32 Transcription Factor (Internal Marker) (AID 2282949).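 Note: background control marker of the multiplexed CIS panel rather than a real target.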 The conditions noted are these: HepG2 Attagene cis-factorial M32 reporter, mRNA; actives raise or lower the signal. A digest of the protocol: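 HepG2 cells transiently transfected with multiplexed cis-regulated reporter units, dosed 24 h. Reporter mRNA quantified by RT-PCR, 6-FAM labelling, HpaI digestion and capillary electrophoresis; bidirectional fit vs DMSO.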

Assay [6] has as its target Hypoxia-inducible factor 1-alpha (Homo sapiens) (UniProt Q16665). The assay is described as follows: ATG_HIF1a_CIS: Attagene CIS-FACTORIAL HepG2 Assay for human Hypoxia Inducible Factor 1 (HIF1A) (AID 2282951). To be noted: HepG2 Attagene cis-factorial HIF1a reporter transcription; actives raise or lower the signal. A digest of the protocol:
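Endogenous-TF cis reporter readout, human HepG2 cells, 24 h incubation; mRNA detected via RT-PCR and capillary electrophoresis fluorescence; DMSO-normalised bidirectional fitting.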

Assay [7] has as its target Hepatocyte nuclear factor 6 (Homo sapiens) (UniProt Q9UBC0). In words: ATG_HNF6_CIS: Attagene CIS-FACTORIAL HepG2 Assay for human Hepatocyte Nuclear Factor 6 (HNF6) (AID 2282952). The conditions noted are these: HepG2 Attagene cis-factorial HNF6 reporter transcription; actives raise or lower the signal. The gist of the method: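 Multiplexed mRNA reporter assay in transfected HepG2; 24 h dosing; RT-PCR plus capillary electrophoresis fluorescence; DMSO-referenced bidirectional curve fitting.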

Assay [8] deals with Heat shock factor protein 1 (Homo sapiens) (UniProt Q00613). The assay is described as follows: ATG_HSE_CIS: Attagene CIS-FACTORIAL HepG2 Assay for human Heat Shock Transcription Factor 1 (HSE) (AID 2282953). The conditions noted are these: HepG2 HSE cis-reporter, Attagene RNA transcription; actives raise or lower the signal. A digest of the protocol:
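HepG2 cells transiently transfected with multiple reporter transcription units under cis-regulatory promoter control, measuring endogenous transcription factor activity. After 24 h chemical exposure, reporter mRNA quantified by RT-PCR, fluorescent labelling, HpaI digestion and capillary electrophoresis; bidirectional fit versus DMSO.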

Assay [9] in a line: ATG_MRE_CIS: Attagene CIS-FACTORIAL HepG2 Assay for human Metal Responsive Element (MRE) (AID 2282954). The conditions noted are these: HepG2 MRE cis-reporter transcription, Attagene multiplex; actives raise or lower the signal. A digest of the protocol:
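Step one: transfect HepG2 with cis-regulated reporter units. Step two: dose 24 h. Step three: isolate RNA, RT-PCR, 6-FAM label, HpaI digest, capillary electrophoresis. Fit bidirectionally to DMSO.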

Assay [10] has as its target Paired box protein Pax-6 (Homo sapiens) (UniProt P26367). The assay is described as follows: ATG_Pax6_CIS: Attagene CIS-FACTORIAL HepG2 Assay for human Paired Box 6 (PAX6) (AID 2282956). The conditions noted are these: HepG2 CIS-FACTORIAL PAX6 reporter transcription, RNA readout; actives raise or lower the signal. The gist of the method:
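HepG2 cells transiently transfected with cis-promoter-driven multiplexed reporter units sensing endogenous transcription factor activity; 24 h chemical exposure. Reporter mRNA quantified by RT-PCR, 6-FAM labelling, HpaI digestion and capillary electrophoresis; bidirectional fit versus DMSO baseline.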

The nature of assay [11]: ATG_PXRE_CIS: Attagene CIS-FACTORIAL HepG2 Assay for human Pregnane X Receptor Element (PXRE) (AID 2282957). The conditions noted are these: HepG2 Attagene CIS-FACTORIAL PXRE reporter, mRNA; actives raise or lower the signal. A digest of the protocol: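 Cells: HepG2, transiently transfected reporter units under cis promoter control. Exposure: 24 h. Detection: reporter mRNA via RT-PCR/CE fluorescence; bidirectional fitting, DMSO-referenced.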

Assay [12] is described as follows: ATG_PPRE_CIS: Attagene CIS-FACTORIAL HepG2 Assay for human Peroxisome Proliferator-activated Response Element (PPRE) (AID 2282958). To be noted: HepG2 PPRE cis-element reporter, Attagene transcription factor profiling; actives raise or lower the signal. The gist of the method: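 After human HepG2 hepatoma cells were transiently transfected with cis-promoter reporter constructs, they were exposed to test chemicals for 24 hours. Reporter RNA was then reverse-transcribed, PCR-amplified, FAM-labeled, HpaI-digested and quantified by capillary electrophoresis.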

Assay [13] is described as follows: ATG_RORE_CIS: Attagene CIS-FACTORIAL HepG2 Assay for human RAR-related Orphan Receptor Element (RORE) (AID 2282959). To be noted: HepG2 Attagene cis-factorial RORE reporter, mRNA; actives raise or lower the signal. A digest of the protocol: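 Measured here: transcript induction of a cis-regulated reporter in HepG2 cells transiently transfected via FuGene 6. After 24 h, RNA was processed by RT-PCR and fluorescent capillary electrophoresis; DMSO defined baseline activity.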

The nature of assay [14]: ATG_Sox_CIS: Attagene CIS-FACTORIAL HepG2 Assay for human SRY-box transcription factor (SOX) (AID 2282960). The conditions noted are these: HepG2 Attagene cis-factorial SOX reporter, mRNA; actives raise or lower the signal. A digest of the protocol:
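Using transiently transfected HepG2 cells, reporter transcription driven by cis elements was assessed 24 h after dosing. Signal was fluorescence of capillary-separated RT-PCR products, with DMSO defining baseline activity.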

For assay [15], the target named is Transcription factor Sp1 (Homo sapiens) (UniProt P08047). In words: ATG_Sp1_CIS: Attagene CIS-FACTORIAL HepG2 Assay for human Specificity Protein 1 (Sp1) (AID 2282961). To be noted: HepG2 Sp1 cis-reporter transcription, actives raise or lower the signal. A digest of the protocol:
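After transient transfection of HepG2 cells with cis-promoter reporter units and 24 h chemical treatment, reporter transcripts were quantified by RT-PCR and capillary electrophoresis fluorescence. Gain- and loss-of-signal fitted against DMSO.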

The nature of assay [16]: ATG_SREBP_CIS: Attagene CIS-FACTORIAL HepG2 Assay for human Sterol Regulatory Element Binding (SREBP) (AID 2282962). To be noted: HepG2 Attagene cis-factorial SREBP reporter, mRNA; actives raise or lower the signal. A digest of the protocol: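 HepG2 cells transiently transfected with multiplexed cis-promoter reporter units sensing endogenous transcription factors; reporter mRNA measured 24 h after dosing by RT-PCR, 6-FAM labeling, HpaI digestion and capillary electrophoresis. Bidirectional fit versus DMSO.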

The target in assay [17] is Signal transducer and activator of transcription 3 (Homo sapiens) (UniProt P40763). In words: ATG_STAT3_CIS: Attagene CIS-FACTORIAL HepG2 Assay for human Signal Transducer and Activator of Transcription 3 (STAT3) (AID 2282963). The conditions noted are these: HepG2, Attagene cis-factorial STAT3 reporter transcription; actives raise or lower the signal. A digest of the protocol: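 Transcript-level reporter assay. HepG2 transient MRTU transfection, 24 h exposure, fluorescence detection after RT-PCR and CE; DMSO baseline.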
Signal transducer and activator of transcription 3 (Homo sapiens), sequence (P40763 whole entry, looked up): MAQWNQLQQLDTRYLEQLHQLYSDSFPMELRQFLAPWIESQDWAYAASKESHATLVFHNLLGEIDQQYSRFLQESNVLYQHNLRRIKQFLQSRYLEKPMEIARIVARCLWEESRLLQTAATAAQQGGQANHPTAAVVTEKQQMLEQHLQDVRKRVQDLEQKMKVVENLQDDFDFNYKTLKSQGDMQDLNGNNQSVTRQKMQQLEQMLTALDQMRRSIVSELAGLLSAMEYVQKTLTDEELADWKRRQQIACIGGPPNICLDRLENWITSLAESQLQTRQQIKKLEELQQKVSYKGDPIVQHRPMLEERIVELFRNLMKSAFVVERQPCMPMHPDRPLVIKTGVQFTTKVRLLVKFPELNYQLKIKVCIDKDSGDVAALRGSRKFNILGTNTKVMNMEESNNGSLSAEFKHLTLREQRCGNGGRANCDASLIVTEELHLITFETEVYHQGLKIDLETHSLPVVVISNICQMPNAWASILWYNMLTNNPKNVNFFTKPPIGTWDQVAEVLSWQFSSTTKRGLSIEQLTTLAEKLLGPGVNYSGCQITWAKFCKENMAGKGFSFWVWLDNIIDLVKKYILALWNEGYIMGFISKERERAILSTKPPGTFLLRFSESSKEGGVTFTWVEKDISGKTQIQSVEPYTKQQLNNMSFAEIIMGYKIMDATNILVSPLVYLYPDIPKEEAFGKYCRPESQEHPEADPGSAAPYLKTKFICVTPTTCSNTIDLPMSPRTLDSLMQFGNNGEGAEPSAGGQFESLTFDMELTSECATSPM

Assay [18] in a line: ATG_TA_CIS: Attagene CIS-FACTORIAL HepG2 Assay for human TA Basal Promoter (AID 2282964). The conditions noted are these: HepG2 Attagene CIS-factorial TA basal promoter reporter; actives raise or lower the signal. The gist of the method: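 HepG2 cells transiently transfected with multiplexed cis-promoter reporter units, dosed 24 h. Reporter mRNA measured by RT-PCR, 6-FAM labelling, HpaI digestion and capillary electrophoresis; bidirectional fit versus DMSO baseline, serving as background control.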

The nature of assay [19]: ATG_PBREM_CIS: Attagene CIS-FACTORIAL HepG2 Assay for human Phenobarbital-responsive Enhancer Module (PBREM) (AID 2282955). To be noted: HepG2 PBREM cis-reporter, Attagene multiplexed transcription; actives raise or lower the signal. A digest of the protocol:
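Readout: reporter mRNA, fluorescent RT-PCR fragments separated by capillary electrophoresis. System: HepG2 transiently transfected with cis-regulated reporter units. Exposure: 24 h. Analysis: bidirectional, DMSO baseline.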

The nature of assay [20]: ATG_M_06_CIS: Attagene CIS-FACTORIAL HepG2 Assay for M06 Transcription Factor (Internal Marker) (AID 2282950). The conditions noted are these: HepG2 Attagene CIS-FACTORIAL M06 internal marker reporter; actives raise or lower the signal. The gist of the method: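 HepG2 cells transiently transfected with cis-regulated multiple reporter transcription units were exposed to chemical for 24 h; reporter mRNA was quantified by RT-PCR, 6-FAM primer labelling, HpaI digestion and capillary electrophoresis, fitted bidirectionally against DMSO.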

Paired box protein Pax-6 (Homo sapiens), sequence (P26367 whole entry, looked up): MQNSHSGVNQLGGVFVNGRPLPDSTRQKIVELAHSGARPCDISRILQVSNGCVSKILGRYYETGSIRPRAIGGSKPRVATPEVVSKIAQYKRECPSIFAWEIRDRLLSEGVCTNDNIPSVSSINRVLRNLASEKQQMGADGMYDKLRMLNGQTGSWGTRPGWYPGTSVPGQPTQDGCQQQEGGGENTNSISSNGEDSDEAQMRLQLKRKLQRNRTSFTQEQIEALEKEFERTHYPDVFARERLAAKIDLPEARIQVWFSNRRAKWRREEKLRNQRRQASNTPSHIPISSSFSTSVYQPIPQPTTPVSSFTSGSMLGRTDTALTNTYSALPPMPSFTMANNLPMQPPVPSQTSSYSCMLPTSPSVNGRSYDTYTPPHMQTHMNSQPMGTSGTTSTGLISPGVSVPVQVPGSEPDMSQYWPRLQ
Transcription factor Sp1 (Homo sapiens), sequence (P08047 whole entry, looked up): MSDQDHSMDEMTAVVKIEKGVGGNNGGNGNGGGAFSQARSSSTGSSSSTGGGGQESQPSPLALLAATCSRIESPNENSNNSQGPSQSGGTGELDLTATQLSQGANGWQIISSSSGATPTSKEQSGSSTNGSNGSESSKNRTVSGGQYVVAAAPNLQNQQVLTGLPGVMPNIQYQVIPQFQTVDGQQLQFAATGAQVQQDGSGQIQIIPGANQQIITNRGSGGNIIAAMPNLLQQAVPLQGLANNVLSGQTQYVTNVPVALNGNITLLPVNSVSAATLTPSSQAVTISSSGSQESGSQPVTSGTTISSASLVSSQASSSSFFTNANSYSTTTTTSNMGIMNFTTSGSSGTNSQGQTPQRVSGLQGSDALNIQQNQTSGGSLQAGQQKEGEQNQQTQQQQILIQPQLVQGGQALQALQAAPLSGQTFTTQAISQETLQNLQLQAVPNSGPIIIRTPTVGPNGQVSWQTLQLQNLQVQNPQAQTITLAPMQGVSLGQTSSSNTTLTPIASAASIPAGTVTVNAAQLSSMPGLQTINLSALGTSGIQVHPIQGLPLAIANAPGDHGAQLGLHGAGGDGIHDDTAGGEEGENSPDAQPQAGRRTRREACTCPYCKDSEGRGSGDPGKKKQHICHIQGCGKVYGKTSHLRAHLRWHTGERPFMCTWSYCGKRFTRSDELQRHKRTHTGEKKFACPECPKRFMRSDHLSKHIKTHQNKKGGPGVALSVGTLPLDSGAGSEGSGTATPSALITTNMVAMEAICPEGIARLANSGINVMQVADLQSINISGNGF
Bile acid receptor (Homo sapiens), sequence (Q96RI1 whole entry, looked up): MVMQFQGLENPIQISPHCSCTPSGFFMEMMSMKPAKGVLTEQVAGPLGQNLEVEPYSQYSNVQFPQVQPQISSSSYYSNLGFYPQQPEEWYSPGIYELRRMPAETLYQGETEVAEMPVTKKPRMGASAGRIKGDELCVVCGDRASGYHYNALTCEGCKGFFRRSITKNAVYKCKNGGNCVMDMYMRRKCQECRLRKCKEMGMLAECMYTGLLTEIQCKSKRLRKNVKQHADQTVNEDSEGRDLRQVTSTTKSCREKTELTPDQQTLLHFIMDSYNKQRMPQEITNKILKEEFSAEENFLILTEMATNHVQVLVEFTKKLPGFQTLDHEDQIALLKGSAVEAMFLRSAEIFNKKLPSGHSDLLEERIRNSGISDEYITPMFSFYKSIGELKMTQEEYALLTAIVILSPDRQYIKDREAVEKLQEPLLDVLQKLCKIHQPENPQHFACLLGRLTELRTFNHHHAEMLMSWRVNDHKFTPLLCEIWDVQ
Hepatocyte nuclear factor 6 (Homo sapiens), sequence (Q9UBC0 whole entry, looked up): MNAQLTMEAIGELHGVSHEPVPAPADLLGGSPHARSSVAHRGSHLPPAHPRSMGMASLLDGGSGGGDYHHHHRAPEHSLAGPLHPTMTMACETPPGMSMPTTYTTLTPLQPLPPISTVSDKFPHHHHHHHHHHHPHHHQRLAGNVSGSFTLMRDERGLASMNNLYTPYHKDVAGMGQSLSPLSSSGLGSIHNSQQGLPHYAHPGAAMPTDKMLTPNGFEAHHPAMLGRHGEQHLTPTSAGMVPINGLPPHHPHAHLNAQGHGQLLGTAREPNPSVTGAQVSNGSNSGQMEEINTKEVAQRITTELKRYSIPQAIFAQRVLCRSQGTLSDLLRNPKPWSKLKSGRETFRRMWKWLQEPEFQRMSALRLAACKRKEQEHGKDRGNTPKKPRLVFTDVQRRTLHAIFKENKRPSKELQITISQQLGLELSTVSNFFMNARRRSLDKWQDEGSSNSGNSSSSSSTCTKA
Heat shock factor protein 1 (Homo sapiens), sequence (Q00613 whole entry, looked up): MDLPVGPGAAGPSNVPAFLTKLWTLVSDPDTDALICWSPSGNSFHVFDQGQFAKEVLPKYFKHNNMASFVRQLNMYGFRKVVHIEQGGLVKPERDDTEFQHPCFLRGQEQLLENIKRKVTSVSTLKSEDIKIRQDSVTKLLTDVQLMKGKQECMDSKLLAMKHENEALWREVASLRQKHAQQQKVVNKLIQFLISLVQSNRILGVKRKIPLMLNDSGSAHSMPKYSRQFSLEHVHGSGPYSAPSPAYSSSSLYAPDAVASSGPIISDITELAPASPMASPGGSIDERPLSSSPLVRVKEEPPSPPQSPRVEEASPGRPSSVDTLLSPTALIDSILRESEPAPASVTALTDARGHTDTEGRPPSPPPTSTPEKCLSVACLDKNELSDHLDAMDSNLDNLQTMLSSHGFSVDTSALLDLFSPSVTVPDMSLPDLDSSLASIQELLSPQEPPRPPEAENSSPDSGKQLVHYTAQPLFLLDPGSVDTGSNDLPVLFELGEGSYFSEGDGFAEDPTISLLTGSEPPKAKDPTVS
Hypoxia-inducible factor 1-alpha (Homo sapiens), sequence (Q16665 whole entry, looked up): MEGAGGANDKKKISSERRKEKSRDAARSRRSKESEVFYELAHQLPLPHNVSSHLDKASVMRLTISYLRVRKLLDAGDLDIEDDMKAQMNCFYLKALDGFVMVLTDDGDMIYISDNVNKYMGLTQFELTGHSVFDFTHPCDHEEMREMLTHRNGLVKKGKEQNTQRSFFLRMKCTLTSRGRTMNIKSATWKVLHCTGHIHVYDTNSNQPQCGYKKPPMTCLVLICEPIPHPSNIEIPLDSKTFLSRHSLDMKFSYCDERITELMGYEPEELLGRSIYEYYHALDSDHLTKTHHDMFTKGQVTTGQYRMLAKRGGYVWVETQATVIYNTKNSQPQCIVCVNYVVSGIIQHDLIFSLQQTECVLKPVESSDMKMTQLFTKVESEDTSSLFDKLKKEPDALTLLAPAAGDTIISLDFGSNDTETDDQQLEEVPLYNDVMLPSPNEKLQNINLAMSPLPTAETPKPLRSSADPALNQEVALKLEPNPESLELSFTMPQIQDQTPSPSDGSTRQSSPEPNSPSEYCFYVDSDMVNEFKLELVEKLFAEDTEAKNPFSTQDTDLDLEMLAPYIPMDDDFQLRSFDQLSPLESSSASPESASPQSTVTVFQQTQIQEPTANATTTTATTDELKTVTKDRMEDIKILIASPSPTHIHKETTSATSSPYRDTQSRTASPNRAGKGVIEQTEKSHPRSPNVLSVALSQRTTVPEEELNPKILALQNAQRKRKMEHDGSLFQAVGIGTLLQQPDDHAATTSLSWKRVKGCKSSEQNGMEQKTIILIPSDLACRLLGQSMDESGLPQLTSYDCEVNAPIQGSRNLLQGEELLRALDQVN

The term AC50 denotes the concentration at which the activity in the assay is half-maximal. In the case of `Oc1cc2ccccc2c2ccccc12`, the result in assay [1], in assay [2], in [3], in assay [4], in assay [5] and in assay [6] was inactive. Besides, the call in assay [7], in assay [8], in [9], in assay [10], in assay [12] and in assay [13] was inactive. Further, the outcome in [14], in assay [15], in [16], in assay [17] and in [18] was inactive. In addition, in [11], the AC50 was 3710 nM (active).
Consider `CCN(CC)CCNc1ccc(CNC=O)c2sc3ccc(OC)cc3c(=O)c12`, for which the result in [1], in assay [4], in [5], in assay [9], in [10] and in [11] was inactive. The call in assay [12], in [14], in assay [16], in assay [17] and in assay [18] was inactive. The AC50 was 1190 nM (active) in assay [2]; 1850 nM (active) in assay [3]; 515 nM (active) in assay [6]; 947 nM (active) in [7]; 1850 nM (active) in [8]; 980 nM (active) in [15].
For `CC(C)(C)c1ccc(O)c(C(C)(C)C)c1`, the call in assay [1], in [3], in assay [4], in assay [5], in assay [6] and in [7] was inactive. Also, the compound was classed as inactive in assay [8], in [9], in assay [19], in assay [10], in assay [13] and in [14]. In addition, the compound was called inactive in [15], in assay [16], in assay [17] and in [18]. Moreover, the AC50 in assay [2] is 5790 nM (active); in assay [11], 7210 nM (active).
Turning to `OC1CCCCC1`, the result in [1], in assay [3], in assay [4], in assay [5], in [20] and in [6] was inactive. Besides, the call in assay [7], in assay [8], in [9], in assay [19], in assay [10] and in assay [11] was inactive. The result in assay [12], in assay [13], in [14], in assay [15], in assay [16] and in assay [17] was inactive. Also, the result in assay [18] was inactive.
